Results: the supplement of paper PMC12494721
Counter-ions that a name gives are not always drawn. Values without a mark were called inactive.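 How the source made its calls: for the amine columns active = adjusted P below 0.05 in both replicates with a change the same way and a mean fold change under 0.8 or over 1.25; inactive = the rest.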

Tested on: Klebsiella aerogenes DSM 30053
Experiment: fold change of Cadaverine concentration vs plate DMSO controls (fold change (ratio)); higher = more amine produced, active = hit call of the paper (significant change in both replicates, either direction)
Conditions: incubation time: 27 h, anaerobic, 37 °C
Procedure, shortened: (§1)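 Amine values are fold changes relative to DMSO-only wells on the same plate. They derive from 27 h, 37 °C anaerobic mGAM cultures of four gut bacterial strains in 80 µL wells, dosed at 20 µM final, or 50 µM final for sweeteners. Extraction of the whole culture, LC–triple-quadrupole MS in dynamic MRM mode, external calibration curves and within-batch drift correction were used, with 2 biological replicates averaged.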

Row | SMILES | fold change of Cadaverine concentration
1 | C1CCC(C(CC2CCCCN2)C2CCCCC2)CC1 (configuration not stated) [Perhexiline maleate] (20 µM) | 1
2 | COc1ccc(-c2cc(=O)c3c(O)cc(O[C@@H]4O[C@H](CO[C@@H]5O[C@@H](C)[C@H](O)[C@@H](O)[C@H]5O)[C@@H](O)[C@H](O)[C@H]4O)cc3o2)cc1O [Diosmin] (20 µM) | 1.02
3 | CC(C)N1CCN(c2ccc(OCC3COC(Cn4cncn4)(c4ccc(Cl)cc4Cl)O3)cc2)CC1 (configuration not stated) [Terconazole] (20 µM) | 1
4 | CCCCNc1ccc(C(=O)OCCN(C)C)cc1 [Tetracaine hydrochloride] (20 µM) | 0.991
5 | CCC(=O)OCC(=O)[C@@]1(OC(=O)CC)[C@H](C)C[C@H]2[C@H]3[C@H]([C@@H](O)C[C@@]21C)[C@@]1(C)C=CC(=O)C=C1C[C@H]3Cl [Alclometasone dipropionate] (20 µM) | 0.997
6 | C#CCN(C)CCCOc1ccc(Cl)cc1Cl [Clorgyline hydrochloride] (20 µM) | 0.991
7 | CCCCS(=O)(=O)N[C@@H](Cc1ccc(OCCCCC2CCNCC2)cc1)C(=O)O [Tirofiban hydrochloride] (20 µM) | 1.01
8 | CC(C)CN(C[C@@H](O)[C@H](Cc1ccccc1)NC(=O)O[C@H]1CCOC1)S(=O)(=O)c1ccc(N)cc1 [Amprenavir] (20 µM) | 1.03
9 | CC[C@H](C)C(=O)O[C@H]1C[C@@H](C)C=C2C=C[C@H](C)[C@H](CC[C@@H]3C[C@@H](O)CC(=O)O3)[C@H]21 [Lovastatin] (20 µM) | 0.999
10 | CN(C)CCN(Cc1ccc(Cl)cc1)c1ccccn1 [Chloropyramine hydrochloride] (20 µM) | 0.994
11 | COC(c1ccccc1)(c1ccccc1)[C@H](Oc1nc(C)cc(C)n1)C(=O)O [Ambrisentan] (20 µM) | 0.997
12 | O=C(O)CCC(=O)Nc1ccc(S(=O)(=O)Nc2nccs2)cc1 [Succinylsulfathiazole] (20 µM) | 1.01
13 | CN(C)CCC=C1c2ccccc2C=Cc2ccccc21 [Cyclobenzaprine hydrochloride] (20 µM) | 0.985

Tested on: Ruminococcus gnavus DSM 108212
Experiment: fold change of 2-Phenylethylamine concentration vs plate DMSO controls (fold change (ratio)); higher = more amine produced, active = hit call of the paper (significant change in both replicates, either direction)
Conditions: incubation time: 27 h, anaerobic, 37 °C
Procedure, shortened: as §1

Row | SMILES | fold change of 2-Phenylethylamine concentration
14 | CN1CCCN=C1/C=C/c1cccc(O)c1 [Oxantel pamoate] (20 µM) | 1.08
15 | COC(=O)[C@H](c1ccccc1Cl)N1CCc2sccc2C1 [Clopidogrel] (20 µM) | 0.941
16 | CCCCCCCCCCCCCCCCCCCCCC(=O)Nc1ccn([C@@H]2O[C@H](CO)[C@@H](O)[C@@H]2O)c(=O)n1 [Enocitabine] (20 µM) | 0.866
17 | CN(C)CCCN1c2ccccc2[S+]([O-])c2ccc(Cl)cc21 (configuration not stated) [Chlorpromazine Sulfoxide] (20 µM) | 1.1
18 | CCN(CC)CCOC(=O)C1(c2ccc([N+](=O)[O-])cc2)CCCC1 [Nitrocaramiphen hydrochloride] (20 µM) | 0.995
19 | COc1ccc(CC2c3cc(OC)c(OC)cc3CC[N+]2(C)CCC(=O)OCCCCCOC(=O)CC[N+]2(C)CCc3cc(OC)c(OC)cc3C2Cc2ccc(OC)c(OC)c2)cc1OC (configuration not stated) [Atracurium besylate] (20 µM) | 1.05
20 | O=C(O)C[C@H](O)C[C@H](O)/C=C/c1c(C2CC2)nc2ccccc2c1-c1ccc(F)cc1 [Pitavastatin calcium] (20 µM) | 1.04
21 | CC(Cc1cccc(C(F)(F)F)c1)NCCOC(=O)c1ccccc1 (configuration not stated) [Benfluorex] (20 µM) | 0.797
22 | S=c1[nH]cnc2nc[nH]c12 [Mercaptopurine] (20 µM) | 0.959
23 | CC(C(=O)O)c1ccc(N2Cc3ccccc3C2=O)cc1 (configuration not stated) [Indoprofen] (20 µM) | 1.11
24 | C[C@@H](O[C@H]1OCCN(Cc2n[nH]c(=O)[nH]2)[C@H]1c1ccc(F)cc1)c1cc(C(F)(F)F)cc(C(F)(F)F)c1 [Aprepitant] (20 µM) | 0.791
25 | Cc1nnc(NS(=O)(=O)c2ccc(N)cc2)s1 [Sulfamethizole] (20 µM) | 0.815
26 | O=C(Cn1c(=O)sc2ccc(Cl)cc21)N1CCN(CCO)CC1 [Tiaramide Hydrochloride] (20 µM) | 1.13
27 | Clc1ccc(COC(Cn2ccnc2)c2ccc(Cl)cc2Cl)c(Cl)c1 (configuration not stated) [Miconazole] (20 µM) | 0.277 (active)
28 | Cc1cn[nH]c1 [Fomepizole] (20 µM) | 0.988
29 | CC[C@H]1OC(=O)[C@H](C)[C@@H](O[C@H]2C[C@@](C)(OC)[C@@H](O)[C@H](C)O2)[C@H](C)[C@@H](O[C@@H]2O[C@H](C)C[C@H](N(C)C)[C@H]2O)[C@](C)(OC)C[C@@H](C)C(=O)[C@H](C)[C@@H](O)[C@]1(C)O [Clarithromycin] (20 µM) | 0.118 (active)
30 | CCCC(=O)OCOC(=O)C1=C(C)NC(C)=C(C(=O)OC)C1c1cccc(Cl)c1Cl (configuration not stated) [Clevidipine] (20 µM) | 0.928
31 | CC[N+](CC)(CC(=O)Nc1c(C)cccc1C)Cc1ccccc1 [Denatonium benzoate] (20 µM) | 0.945
32 | COc1cc(/C=C/C(=O)N2CCN(CC(=O)N3CCCC3)CC2)cc(OC)c1OC [Cinepazide maleate] (20 µM) | 1.14
33 | COC(=O)C1=C(C)NC(C)=C(C(=O)O[C@H]2CCN(Cc3ccccc3)C2)[C@H]1c1cccc([N+](=O)[O-])c1 [Barnidipine Hydrochloride] (20 µM) | 0.944

Row | SMILES | fold change of 2-Phenylethylamine concentration
34 | COCCCOc1ccnc(C[S+]([O-])c2nc3ccccc3[nH]2)c1C (configuration not stated) [Rabeprazole sodium salt] (20 µM) | 1.23
35 | CN(C)[C@@H]1C(=O)C(C(N)=O)=C(O)[C@@]2(O)C(=O)C3=C(O)c4c(O)ccc(Cl)c4[C@@H](O)[C@H]3C[C@@H]12 [Demeclocycline hydrochloride] (20 µM) | 0.364 (active)
36 | O=C1[C@H]2CCCC[C@H]2C(=O)N1CCCCN1CCN(c2nsc3ccccc23)CC1 [Perospirone hydrochloride] (20 µM) | 0.819
37 | CC1=C(/C=C/C(C)=C/C=C/C(C)=C/C(=O)O)C(C)(C)CCC1 [Retinoic acid] (20 µM) | 0.997
38 | C[N+]1(C)CCC(OC(=O)C(O)(c2ccccc2)C2CCCC2)C1 (configuration not stated) [Glycopyrrolate bromide] (20 µM) | 1.02
39 | COc1ccc2cc([C@H](C)C(=O)O)ccc2c1 [(S)-Naproxen] (20 µM) | 0.899
40 | C1CCC(C(CC2CCCCN2)C2CCCCC2)CC1 (configuration not stated) [Perhexiline maleate] (20 µM) | 0.892
41 | COc1ccc(-c2cc(=O)c3c(O)cc(O[C@@H]4O[C@H](CO[C@@H]5O[C@@H](C)[C@H](O)[C@@H](O)[C@H]5O)[C@@H](O)[C@H](O)[C@H]4O)cc3o2)cc1O [Diosmin] (20 µM) | 1
42 | CC(C)N1CCN(c2ccc(OCC3COC(Cn4cncn4)(c4ccc(Cl)cc4Cl)O3)cc2)CC1 (configuration not stated) [Terconazole] (20 µM) | 0.977
43 | CCCCNc1ccc(C(=O)OCCN(C)C)cc1 [Tetracaine hydrochloride] (20 µM) | 1.05
44 | CCC(=O)OCC(=O)[C@@]1(OC(=O)CC)[C@H](C)C[C@H]2[C@H]3[C@H]([C@@H](O)C[C@@]21C)[C@@]1(C)C=CC(=O)C=C1C[C@H]3Cl [Alclometasone dipropionate] (20 µM) | 0.97
45 | C#CCN(C)CCCOc1ccc(Cl)cc1Cl [Clorgyline hydrochloride] (20 µM) | 0.974
46 | CCCCS(=O)(=O)N[C@@H](Cc1ccc(OCCCCC2CCNCC2)cc1)C(=O)O [Tirofiban hydrochloride] (20 µM) | 1.02
47 | CC(C)CN(C[C@@H](O)[C@H](Cc1ccccc1)NC(=O)O[C@H]1CCOC1)S(=O)(=O)c1ccc(N)cc1 [Amprenavir] (20 µM) | 1.08
48 | CC[C@H](C)C(=O)O[C@H]1C[C@@H](C)C=C2C=C[C@H](C)[C@H](CC[C@@H]3C[C@@H](O)CC(=O)O3)[C@H]21 [Lovastatin] (20 µM) | 0.984
49 | CN(C)CCN(Cc1ccc(Cl)cc1)c1ccccn1 [Chloropyramine hydrochloride] (20 µM) | 1.27
50 | COC(c1ccccc1)(c1ccccc1)[C@H](Oc1nc(C)cc(C)n1)C(=O)O [Ambrisentan] (20 µM) | 1.01
51 | O=C(O)CCC(=O)Nc1ccc(S(=O)(=O)Nc2nccs2)cc1 [Succinylsulfathiazole] (20 µM) | 1.02
52 | CN(C)CCC=C1c2ccccc2C=Cc2ccccc21 [Cyclobenzaprine hydrochloride] (20 µM) | 0.921
